# Screening data as filed in PubChem BioAssay.
# Rows were chosen to be rich in hits. Some 3.2% of all compounds tested hit in one or more screens of this group.
# A549 tox – counter-screen for Nrf2 inhibitors: cytotoxicity in A549 cells; A549 ARE-Fluc cells, CellTiter-Fluor viability, 18-24 h; Potency, µM (series often up to 46 µM), without a hit: top-dose activity change, negative = cytotoxicity, hits mostly inhibitors; actives 0.16% (n = 390,000); AID 504648; further: potency means the concentration at half of the fitted maximal effect; on the % scale 0 is the no-effect control and ±100 the full control effect
#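 A549 ARE_Fluc cells in 5% FBS OPTI-MEM were exposed to compounds in concentration-response for 18-24 h at 37 deg C. Viability was read by CellTiter-Fluor fluorescence (Ex 405/Em 525) after 30 min, before the luciferase read.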
# p53 reactivator – mutant p53 re-activation in reporter cells. H1299 p53-A138V BP100-luciferase reporter, luminescence, 24 h. Potency, µM (highest dose often 92.2 µM), for the others: at the top dose activity change, positive = activation, actives largely listed as activators. actives 0.063% (n = 320,000); further: potency means the concentration at half of the fitted maximal effect; % of control where 0% means no effect; nearly all actives have a fitted effect of over 45% in size
#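 p53-null H1299 cells stably carrying temperature-sensitive p53-A138V and a BP100-luciferase reporter were pinned with compounds (4-point, 1:5 series) and held 24 hrs at 37 deg C. Luminescence was read 10 min after detection reagent.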
# BRCA1 expr act – activators of BRCA1 expression; Potency, µM (doses to about 46.1 µM), for inactives: at the highest dose activation, hits mostly activators; actives 1.1% (n = 380,000); MCF7-BRCA1-FFLuc reporter, luminescence, 48 h; response scale: scaled: vehicle 0%, 10 µM genistein 100%; further: potency means the concentration at half of the fitted maximal effect; nearly all actives have a fitted effect of over 80% in size
#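 Luminescence from a BRCA1-driven firefly luciferase in MCF7 cells was the read-out, taken 15 min after substrate addition following 48 h compound exposure at 37 °C. Data were normalized to a 10 microM genistein control and DMSO vehicle.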
# Nrf2 inh – blocks Nrf2 signaling; actives 2.1% (n = 360,000); Potency, µM (highest dose often 46 µM), for the others: at the highest dose activity change, negative = inhibition, usual class: inhibitors; AID 504444; A549 ARE-Fluc reporter, luciferase luminescence, 18-24 h; further: potency means the concentration at half of the fitted maximal effect; on the % scale 0 is the no-effect control and ±100 the full control effect; nearly all actives have a fitted effect of over 60% in size
#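 Nrf2 activity is the BugLite luminescence, read 15 min after reagent at room temperature, following CellTiter-Fluor cytotoxicity readout (30 min, 37C). Compound titrations were applied for 18-24 h to 5000 A549 ARE_Fluc cells/well in 5% FBS OPTI-MEM.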
# IL2 activator – activators of IL-2; activation, % (series mostly up to about 46 µM); IL-2 activation reporter assay, cell-based qHTS; stimulated with anti-CD3/CD4/CD28 beads; in transgenic mouse T cells; AID 652025; actives 0.065% (n = 360,000); in the data active means activation above about 50%; inconclusive means mostly about 30% to 49%; further: 0% is about no effect
#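 Unstimulated transgenic mouse T cells; 60-min compound exposure; bead-based TCR/CD4/CD28 stimulation; 18 h culture, 37 degrees C; dual fluorescence (EGFP, DsRed) plate cytometry.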
# Nrf2 ARE act – activates Nrf2 signaling. AREc32 ARE-luciferase reporter (MCF7-derived line), luminescence, 24 h. Potency, µM (titrated, usually from 46.1 µM), for the others: at the highest dose activation, most hits filed as activators. actives 0.31% (n = 410,000). AID 624171; further: potency means the concentration at half of the fitted maximal effect; % of control where 0% means no effect; nearly all actives have a fitted effect of over 65% in size
#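 ARE activation measured as luciferase luminescence (Steady-Glo, 30 min RT) in AREc32_Fluc cells after 24 hr compound exposure at 37 deg C, 5% CO2; cells seeded overnight at 1000/well in OPTI-MEM, 5% FBS.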
# * = called active by the depositor; ? = inconclusive; nt = no result shown; [ ] = remark or other dose. Unless noted, the call rests on the fitted dose curve; in most records, active means well fitted curve in the direction sought with a large enough effect; inconclusive means small, poorly fitted or top-dose-only effect, or another doubt; inactive means no such curve, though single readings can be large; an effect the other way counts as inactive or inconclusive.
SMILES,A549 tox,p53 reactivator,BRCA1 expr act,Nrf2 inh,IL2 activator,Nrf2 ARE act
COc1ccc(CNC(=O)c2ccncc2)cc1,-1%,11%,0%,-23%,-1,0%
O=C(CN(c1cccc(Cl)c1)S(=O)(=O)c1ccc(Cl)cc1)NCc1ccccn1,?,-7%,-46%,21µM*,-5,2%
COc1ccc(CCN2C(=O)CSC2c2ccc(OC)c(OC)c2)cc1OC (configuration not stated),2%,-1%,2%,?,0,2%
CC1CC(C)CN(CC(=O)Nc2ccc3c(c2)OCCO3)C1 (configuration not stated),2%,21%,13µM*,?,-1,4%
CCOc1ccc(S(N)(=O)=O)cc1-c1nc2c(C(C)(C)C)nn(C)c2c(=O)[nH]1,0%,4%,-10%,?,-3,0%
Cc1cccc(C)c1OCc1cc(C(=O)N(Cc2c(C)nn(C)c2C)C2CC2)no1,-8%,-2%,-45%,23µM*,-2,-1%
CSc1cccc(NC(N)=O)c1,-7%,-1%,4%,-2%,0,4%
COc1cc(/C=N/n2cnnc2)ccc1OS(=O)(=O)c1ccccc1[N+](=O)[O-],3%,1%,39%,3%,0,13µM*
O=C(CSc1ncnc2c1cnn2-c1ccccc1Cl)N1CCN(C(=O)c2ccco2)CC1,2%,-7%,-41%,15µM*,-1,4%
Cc1ccc(CNc2ccc(-c3nc(-c4cccnc4)no3)cc2[N+](=O)[O-])cc1,-23%,nt,19%,29µM*,nt,0%
NS(=O)(=O)c1ccc(N2N=C(c3ccc(Br)cc3)CC2c2ccc(F)cc2)cc1 (configuration not stated),?,-15%,-99%,18µM*,0,-2%
Cc1c(CNCCc2ccc(S(N)(=O)=O)cc2)c(C(=O)O)c(C)n1Cc1ccc(Cl)cc1,-7%,nt,nt,16%,nt,-1%
COc1ccc2nc3c(cc2c1)Cn1c-3nc2ccccc2c1=O,2%,nt,nt,?,nt,nt
Cn1c(=O)c2[nH]c(Nc3ccccc3)nc2n(C)c1=O,5%,-12%,-32%,-5%,-3,14%
Cc1ccc(S(=O)(=O)Nc2cc3c(C(=O)OCc4ccccc4)c(C)oc3c3ccccc23)c(C)c1,3%,nt,nt,-3%,nt,1%
O=c1oc2cc(O)ccc2cc1-c1nc2c(s1)CCc1ccccc1-2,?,2%,-19%,-7%,50*,6%
Cc1cc(NC(=O)CC2CCCC2)n(-c2nc3ccccc3[nH]2)n1,?,3%,-48%,26µM*,1,0%
CCn1cnc2c(Nc3cc(F)cc(F)c3)nc(C#N)nc21,-17%,29%,34%,?,0,7%
O=C(c1cc(S(=O)(=O)N2CCN(c3ccccc3)CC2)ccc1Cl)N1CCCCCCC1,-7%,-4%,-50%,21µM*,-1,0%
O=S(=O)(Nc1cccc(-c2ccc(N3CCCCCC3)nn2)c1)c1ccccc1Cl,-3%,10%,75%,?,0,3%
Cc1ccc(NC(=O)CCSc2nc(-c3ccco3)cc(C(F)(F)F)n2)cc1F,-3%,nt,nt,10µM*,nt,-1%
S=C(NCc1ccco1)NCc1ccco1,-2%,nt,-10%,7%,-1,0%
Cc1cccc(-c2cc(NC(=O)COc3ccccc3F)n(-c3ccccc3)n2)c1,1%,nt,0%,nt,nt,-1%
COc1ccccc1N1CCN(C(=O)C2CCN(S(=O)(=O)c3ccc4c(c3)CC(C)N4C(=O)C3CC3)CC2)CC1 (configuration not stated),-5%,-14%,-51%,26µM*,0,0%
COc1ccc(OCc2ccc(-c3nc(C#N)c(NCc4ccccc4)o3)o2)cc1,?,nt,nt,?,nt,7%
SMILES,A549 tox,p53 reactivator,BRCA1 expr act,Nrf2 inh,IL2 activator,Nrf2 ARE act
O=C(O)c1cccc(-c2cccc(-c3nn4c(=O)cc(N5CCNCC5)nc4s3)c2)c1,-8%,nt,nt,5%,nt,nt
Cc1cc2c(s1)c1cnn(Cc3c(Cl)cccc3Br)c(=O)c1n2C,-5%,nt,nt,16%,nt,nt
Cc1ccc(Nc2nc(Cl)c(C=O)s2)cc1Cl,-12%,4%,-24%,11%,0,?
Cc1cc(NC(=O)CS(=O)(=O)c2cn(Cc3cccc(F)c3)c3ccccc23)no1,?,-3%,-22%,23µM*,1,1%
O=C(CCc1ccc(O)cc1)NN=Cc1ccc2c(c1)OCO2,nt,nt,0%,nt,0,0%
CCn1c(=O)cc(OCC(=O)NCc2ccc(F)cc2Cl)c2ccccc21,-11%,nt,nt,?,nt,1%
O=C(NC(=O)c1c(Cl)cccc1Cl)Nc1ccc(Oc2cccnc2)nc1,-1%,-2%,-18%,?,-6,0%
CC1CCN(C(=O)COC(=O)c2ccc3c(c2)OCO3)CC1,-7%,13%,2.5µM*,?,1,0%
CCc1ccc(S(=O)(=O)/N=C2\C=C(Nc3ccc(O)cc3)C(=O)c3ccccc32)cc1,12µM*,-17%,-41%,8.2µM*,-4,-2%
Brc1ccccc1-c1nnc(-c2cccnc2)o1,-2%,?,88%,?,-1,16µM*
CCOC(=O)c1ccccc1N/C=C/C(=O)c1cccs1,-3%,16µM*,-36%,?,-1,6.3µM*
Cc1cccc(OCCOCCn2c(-c3ccc(Cl)cc3)nc3ccccc3c2=O)c1C,9%,nt,nt,6%,nt,6%
Cc1ccc(-c2cn3c(n2)sc2cc(C(=O)NCCCc4ccccc4)ccc23)c(C)c1,3%,nt,nt,?,nt,0%
Cc1ccc2[nH]c(=O)c(CN(Cc3ccccc3)Cc3nnnn3Cc3ccco3)cc2c1,-9%,nt,-27%,-6%,nt,nt
OC[C@H]1O[C@@H](c2nc(-c3ccc(Br)cc3)no2)C[C@@H]1O,nt,nt,7.9µM*,nt,0,4%
O=C(NC1CCCCC1)N(c1ccccc1)c1nnc(-c2cccc([N+](=O)[O-])c2)s1,nt,nt,-17%,nt,-4,3.2µM*
NC(=O)CC(NC(=O)c1ccccc1)c1ccc(N2CCC(Cc3ccccc3)CC2)c([N+](=O)[O-])c1 (configuration not stated),?,6%,-56%,10µM*,-5,0%
COC(=O)c1c(SC)nc2ccccc2c1OCc1ccc(C)cc1,2%,nt,-7%,-1%,nt,0%
Cc1cc(C)c2oc(-c3cccc(NC(=O)c4ccc(Br)o4)c3)nc2c1,3%,nt,nt,3%,nt,8%
